Values joined by “and” are separate entries in the source; they are usually repeats but may differ in a detail not shown here. Identical values can stand only once. Unmarked numbers belong to inactive results.

A short description of the assay: growth of efflux-deficient E. coli DRC39 – strain DRC39, OD650, 24 h, E. coli filamentation inducers, primary screen (AID 1178).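 Note: growth measured as culture turbidity by optical density at 650 nm; test concentration not given here.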 The following applies: E. coli DRC39 acrAB, higher = more signal, called active from +8 up or from −8 down.
On to `CO[C@H]1COC(=O)CC=C[C@@H](C)COC(=O)[C@H](CCSC)NC(=O)CC=C[C@@H]1C`, for which the z-score is 0.277 and 0.719.
With `C=CCN(CCCCC)C(=O)C1N(C(C)(C)CO)C(=O)C2C(C(=O)O)C3C=CC21O3` (centres undefined), the z-score is -0.62 and 0.193.
Turning to `C=CCN1C(=O)[C@]2(O[C@H](CCn3cc(CCO)nn3)[C@@H]([Si](C)(C)c3ccc(OC)cc3)[C@@H]2C)c2cc(N3C(=O)c4cccc5cccc3c45)ccc21`, the z-score was 1.91 and 1.72.
Consider `CCC[C@@H]1C[C@@]1(CCC)[C@@H](NC(=O)c1ccc(-c2ccccc2)cc1)c1cccc(Cl)c1`, for which the z-score was -0.505 and -0.336.
To `C[C@@H]1CC[C@H]2C(=O)O[C@H](CN=[N+]=[N-])CN2[C@H]1c1ccc(Br)cc1` belongs -0.686 and -0.801; to `C[C@@H]1CN2[C@@H](CC[C@@H](C)[C@@H]2c2ccc(Br)cc2)C(=O)O1`, 0.322 and 0.819.
In the case of `COc1ccc(O[C@H]2C=C[C@@H](c3ccccc3)O[C@@H]2COC(=O)CCC(C)=NO[C@H](C)c2cn([C@H](CO)Cc3ccccc3)nn2)cc1`, the z-score is 0.521 and 0.693.
Regarding `CON(C)C(=O)c1nnc2c3ccccc3n(S(=O)(=O)c3ccc(C)cc3)c2n1`, the z-score is -0.339 and 0.046.
Consider `COc1ccc(COC(=O)NN=C2C[C@@H](O)[C@@H](O)[C@@H]3[C@@H]4C(=O)N(C(C)(C)C)C(=O)[C@@H]4CC[C@H]23)cc1`, for which the z-score is -0.21.
In the case of `COC(=O)C1=C(C)N(Cc2ccccc2)[C@]23O[C@](C(=O)OC)(C(=O)N2[C@@H]1c1ccccc1)[C@@H](C(=O)OC)[C@H]3C(=O)OC` it was 0.148 and 0.72; in that of `C[C@@H]1CC[C@H]2C(=O)NC[C@@H](O)CN2[C@H]1c1ccc(Br)cc1`, 0.514 and 0.669; in that of `C#CCCCON=C1C[C@@H](O)[C@@H](O)[C@@H]2[C@@H]3C(=O)N(C4CCCCC4)C(=O)[C@@H]3CC[C@H]12`, 0.331.
Consider `C[C@@H]1CC[C@@H](C(=O)O)N[C@H]1c1ccc(-c2ccco2)cc1`, for which the z-score is 0.127.
For the compound `C=CCN(C(=O)C1N(C(C)(C)CO)C(=O)C2C(C(=O)O)C3C=CC21O3)C(C)(C)C` (centres undefined), the z-score is -0.706 and 0.32.
In the case of `C=CCN(C(=O)C(c1cccs1)N(C(=O)/C=C\C(=O)O)c1ccc(CCO)cc1)C(C)(C)C` (centres undefined), the z-score is 0.592 and -0.113.
Take `Cc1ccc(S(=O)(=O)N[C@H]2COC(=O)[C@@H](Cc3ccccc3)NC(=O)[C@@H](C)COC(=O)CC=C[C@@H]2C)cc1`: the z-score is 0.046 and -0.0139.
Take `CC(C)[Si]1(C(C)C)OCc2cc(CCCc3cc4c(c(CCc5ccccc5)n3)[Si](C(C)C)(C(C)C)OC4)nc(CCc3ccccc3)c21`: the z-score was 1.87 and -0.184.
To `O=c1n(-c2ccccc2)c(=O)n2n1CC[C@@H]1C(=NOC[C@@H](O)COCc3ccco3)[C@H]3O[C@H]3[C@@H](O)[C@@H]12` belongs -0.417 and 0.0343.
As to `O=C1C[C@]2(c3ccc([N+](=O)[O-])cc3)C(=O)N(Cc3ccccc3)c3cc(CO)ccc3[C@H]2N1C1CCCCC1`, the z-score is 0.512 and 0.2.
On to `CCOC(=O)[C@H](CC(C)C)NC(=O)CCC1CC(OC(=O)NCc2cccc3ccccc23)CC2(CCCC(COC(=O)NCc3ccccc3)O2)O1` (some centres undefined), for which the z-score was -0.482.
Turning to `CCOC(=O)c1ccc(NC(=O)O[C@H]2[C@H](OC(=O)Nc3ccccc3)[C@H](OC(=O)Nc3ccccc3)[C@@H](OC)O[C@@H]2CO)cc1`, the z-score is -0.468 and 0.363.
In the case of `CC[C@@H]1C(Sc2ccccc2)C(C(=O)O)[C@H](c2ccc(C)cc2)N1S(=O)(=O)c1ccc(C)cc1` (some centres undefined), the z-score was -0.604 and -0.627.
In the case of `CCCC[C@@H]1CN2[C@@H](CC[C@@H](C)[C@@H]2c2ccc(Br)cc2)C(=O)O1` it was 0.777 and 0.606; in that of `C=CCN(CCCCC)C(=O)C(c1cccs1)N(C(=O)/C=C\C(=O)O)c1ccc(CCO)cc1` (centres undefined), 0.191 and 0.129.
Regarding `C=C(C)C(=O)OC[C@@H]1CN2[C@@H](CC[C@@H](C)[C@@H]2c2ccc(Br)cc2)C(=O)O1`, the z-score is 0.513.
For the compound `COC(=O)C1=C2N(Cc3ccccc3)C(C)=C(C(=O)OC)[C@@H](c3ccccc3)N2C(=O)[C@](O)(C(=O)OC)C1`, the z-score was 0.0099 and -0.163.
Take `C=C[C@@H](C)[C@@H](O)c1ccc(OCCO)cc1`: the z-score is 1.12 and 0.982.
In the case of `C=CCN(Cc1ccccc1)C(=O)C1N(C(C)(C)CO)C(=O)C2C(C(=O)O)C3C=CC21O3` (centres undefined), the z-score is -0.0429 and 0.296.
Regarding `C=CCN(C(=O)C1N(C(C)(C)CO)C(=O)C2C(C(=O)O)C3C=CC21O3)c1ccc(OC)cc1` (centres undefined), the z-score was 1.33 and 0.347.
On to `COC(=O)c1c2oc(c1C(=O)OC)C(=O)N[C@@H](Cc1ccccc1)Cn1cc(nn1)C1(CCCCC1)NC(=O)N[C@H](CO)CC2`, for which the z-score is 1.89 and 0.153.
Turning to `C=C[C@H](C)[C@H](O)c1ccc(O)c2ccccc12`, the z-score was 1.06 and 1.82.
Regarding `CCOC(=O)C[C@H]1[C@H](OC(=O)c2ccccc2-c2ccccc2)[C@@H](NC(=O)Cc2ccc(OC)cc2)c2cc(OCCCO)ccc2N1C(=O)c1ccc2ccccc2n1`, the z-score is 2.5 and 0.544.
`CC(C)OC(=O)C=C1C[C@@H](c2ccccc2)O[C@@H](c2ccccc2)O1`: the z-score is -0.65 and -0.601.
`COC(=O)C1=C(C)N(Cc2ccccc2)C2=C(C(=O)c3ccccc3)[C@H](c3ccccc3)[C@@](O)(C(=O)OC)C(=O)N2[C@@H]1c1ccccc1`: the z-score was 1.17 and 0.312.
Turning to `COC(=O)[C@@]1(Cc2ccc(F)cc2)[C@H]2c3cc(C(=O)N4CCCC4)n(Cc4c(CO)[nH]cc(C)c4=O)c3C[C@H]2CN1C(=O)c1ccccc1`, the z-score was -0.573 and -0.476.
In the case of `C[N+](C)(C)CCCCCCNC(=O)[C@H]1C[C@H]2C(=O)N[C@@H](CCCC[N+](C)(C)C)C(=O)N2[C@H]1c1ccc(O)cc1`, the z-score was 0.0781 and 0.75.
In the case of `CC(CO)N1C(=O)[C@@H]2C3C(=O)OCCC=C[C@H]3OC23C=CCN(CCN2CCOCC2)C(=O)[C@@H]13` (some centres undefined) it was -0.831 and -0.259; in that of `CCCC[C@@H]1CN2[C@H](c3ccc(Br)cc3)[C@@H](C)CC[C@H]2C(=O)O1`, 1.06 and 0.354; in that of `CO[C@H]1COC(=O)CC=C[C@H](C)[C@H](OC)COC(=O)[C@@H](C)COC(=O)CC=C[C@@H]1C`, 0.945 and 1.12.

The values above are taken from PubChem BioAssay.
